The full list was thinned out, with hits kept by preference.
AMA1 RON2 block = AMA1-RON2 (P. falciparum) interaction inhibition; 360,000 compounds, 0.2% hits; AlphaScreen AMA1-biotinylated RON2 peptide binding; Potency, µM (doses to about 58.2 µM), for the others: top-dose activity change, negative = inhibition, usual class: inhibitors; active means well fitted inhibition curve with a large enough effect; inconclusive means small, poorly fitted or top-dose-only effect; inactive means no such curve, though single readings can be large or run the other way;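 further: potency means the concentration at half of the fitted maximal effect; 0% = vehicle wells and -100% = peptide control; nearly all actives have a fitted effect of over 45% in size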
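AMA1 (3D7) with his tag at 25 nM final met compounds first, then biotinylated RON2 peptide at 25 nM; detection used donor plus acceptor beads, 10 µg/mL apiece, read by AlphaScreen after 30 min at room temperature.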
CHX counter = counter-screen hit for Shiga toxin inhibitors, cycloheximide; cell reporter, cycloheximide protein synthesis inhibition counterscreen; max response, %; 300,000 compounds, 12% hits; in the data active means max response mostly above about 13%, no sharp cut-off; inactive means mostly below about 14%; further: read at 38.3 µM for the half of the compounds with a filed dose; 0% is about no effect
LASV entry inh = blocks Lassa virus binding to or entry into cells | Lassa virus pseudotype entry inhibition, cell reporter | Potency, µM (doses to about 37.9 µM), without a hit: top-dose activity change, negative = inhibition, actives largely listed as inhibitors | 300,000 compounds, 1.2% hits; calls by dose curve; tested in HEK293 cells; further: potency means the concentration at half of the fitted maximal effect; on the % scale 0 is the no-effect control and ±100 the full control effect; nearly all actives have a fitted effect of over 50% in size
Shiga inhibitor = Shiga toxin inhibition | Vero cells, Shiga toxin protein synthesis inhibition reporter | inhibition, % at 38.7 µM | 290,000 compounds, 9.2% hits; in the data active means inhibition mostly above about 28%, no sharp cut-off; inactive means mostly below about 43%; further: 0% is about no effect
Marburg entry inh = inhibitors of Marburg virus binding or cell entry. Potency, µM (titrated, usually from 37.8 µM), for inactives: at the highest dose activity change, negative = inhibition, hits mostly inhibitors. 300,000 compounds, 1.8% hits. Marburg virus pseudotyped entry inhibition, cell reporter; calls by dose curve; tested in HEK293 cells; further: potency means the concentration at half of the fitted maximal effect; on the % scale 0 is the no-effect control and ±100 the full control effect
An asterisk follows results filed as active; ? = inconclusive; . = no result shown; [ ] = dose if it differs, or a comment.

SMILES	AMA1 RON2 block	CHX counter	LASV entry inh	Shiga inhibitor	Marburg entry inh
Cc1nn2c(COc3ccc(NC(=O)c4ccccc4Cl)cc3)nnc2c2ccccc12	-6%[11.6 µM]	10	?	22	7.1µM*
Cc1ccccc1OCCNC(=O)c1ccc2ccccc2n1	42%	71*	-28%	93*	?
CCCNC(=O)C1(C)CCN(C(=O)c2cccc(C#N)c2)C1 (centres undefined)	7%	.	.	.	.
O=C(Nc1ccc(F)cc1F)N1CCCC(c2nc(-c3ccc(F)cc3)no2)C1 (centres undefined)	2%	23*	15%	41	-19%
COc1cccc(CNC(=O)c2ccc3c(c2)nc2n3CCC(C)C2)c1OC (centres undefined)	.	.	18%[46.1 µM]	.	.
CCC(CC)C(=O)N1CCCC(c2nc(-c3cccs3)no2)C1 (centres undefined)	-4%	17	-15%	61*	-18%[46.1 µM]
Cc1ccc(S(=O)(=O)N2C[C@]3(O)C[C@@H]4C(=O)N(c5ccccc5)C(=O)[C@@H]4C[C@]3(OC(=O)NC3CCCC3)C2)cc1	10%	.	.	.	.
CCc1cc2c(=O)n(Cc3ccco3)c(SCC(=O)N3CCCc4ccccc43)nc2s1	-18%	19*	?	48	?
O=C(c1ccc2c(c1)OCO2)N1CCN(CCN2C(=O)c3cccc4cccc(c34)C2=O)CC1	14%	.	-3%	.	5%[46.1 µM]
CCOc1ccc(CNC(=O)Nc2ccccc2)cc1	4%	22*	?	48*	?
CCOc1cnn(-c2cc(Oc3ccc(C)cc3)ncn2)c(=O)c1Cl	9%	-3	-15%	-2	5%
COc1ccc(OCC(=O)Nc2ccc(NC(=O)c3ccco3)cc2)cc1	2%	24*	-2%	78*	?
O=c1c(Cl)c(NS(=O)(=O)c2ccccc2)cnn1-c1ccccc1	-6%	1	.	14	.
COC(=O)c1ccccc1NC(=O)COC(=O)C1CCCCC1	4%	-3	3%[46.1 µM]	-7	-2%[46.1 µM]
COc1cccc(NC(=O)c2ccccc2Br)c1	-3%	28*	.	.	.
Cn1c(CCNC(=O)c2ccco2)nc2cc(NC(=O)COc3ccc(Cl)cc3)ccc21	.	.	6%[46.1 µM]	.	-2%[46.1 µM]
Cc1ccc(-c2nn(-c3ccccc3)cc2NC(=O)c2ccccc2)cc1	?	19*	12%	44*	23%
CCCCn1c(N)c(N(CC(C)C)C(=O)c2ccc(S(=O)(=O)N3CCCCC3)cc2)c(=O)[nH]c1=O	-4%	.	3%	.	-13%
CC(=O)c1cccc(NC(=O)c2sc(Cl)nc2C)c1	12%	12	.	.	.
Cc1occc1C(=O)Nc1cccc(Cl)c1Cl	-15%	24*	.	48	.
Cc1cc(C2=CC(C)(c3cc(C)oc3C)Nc3nc(C(F)(F)F)nn32)c(C)o1 (centres undefined)	.	28*	.	41*	-3%
CSc1nnc(NC(=O)C2CCCCC2)s1	-2%	-2	.	-3	.
CCn1c(O)c(/C=N/NC(=O)c2ccccc2)c(=O)[nH]c1=S	-6%	31*	.	44*	.
O=C(CSc1nc2ccccc2o1)N1CCOCC1	6%	27*	.	42*	.
C/C(=N\NC(=O)c1ccc2c(c1)OCO2)c1ccc2c(c1)OCO2	67%	35*	?	62*	16%[46.1 µM]
SMILES	AMA1 RON2 block	CHX counter	LASV entry inh	Shiga inhibitor	Marburg entry inh
CC(C)NC(=O)CSCc1c(F)cccc1Cl	8%	8.4*	9%	9	?
CC1CCc2nc(NC(=O)C3CC3)sc2C1 (centres undefined)	-2%	51*	7%	82*	?
Brc1cc(Cc2nnc(-c3ccccc3)o2)c(Br)s1	3%	14*	1%[46.1 µM]	24	?
Brc1ccc(-c2noc(COc3ccc4c(c3)CCC4)n2)o1	-16%	7	.	18	.
CCOCCCn1c(=N)c(C(=O)NCc2ccc3c(c2)OCO3)cc2c(=O)n3cccc(C)c3nc21	-12%	-3	?	-3	5.2µM*
CC1CCCCC1NCC#CCOc1ccc(Cl)cc1 (centres undefined)	-5%	16	.	3	.
COc1ccc(/C=C\C(=O)O[C@@H]2C(O)C(O[C@@H]3OC(C)[C@H](O[C@@H]4OCC(O[C@H]5O[C@H](CO)[C@@H](O)C(O)C5O)C(O)C4O)C(O)C3O)[C@H](OC(=O)[C@]34CCC(C)(C)C[C@@H]3C3=CCC5[C@@]6(C)CC(O)C(O[C@@H]7OC(CO)C(O)[C@H](O)[C@H]7O)[C@@](C)(C(=O)O)C6CC[C@@]5(C)[C@]3(CO)CC4)O[C@H]2C)cc1 (some centres undefined)	7%	.	.	.	.
CC1CCCC(NC(=O)c2ccc(F)c(S(=O)(=O)N3CCOCC3)c2)C1C (centres undefined)	-4%	.	6%	.	?
Cc1ccc(CN(C)C2CCN(C)CC2)cc1	5%	0	26%	15	-39%
CN(CCCN1CCOCC1)C(=O)c1cc(COc2cccc(C(F)(F)F)c2)on1	1%	-2	.	8	.
COc1ccc(NC(=O)CC2C(=O)N(CCc3ccccc3)C(=S)N2Cc2cccnc2)cc1 (centres undefined)	-12%	-4	?	-7	?
COCc1cccc(NC(=O)CCc2ccccc2)c1	-9%	18*	16%[46.1 µM]	49*	4%[46.1 µM]
C[C@@H](CC#N)CN1CC[C@H](C(C)(C)C)CCC1=O	-2%	1	.	-1	.
COc1cccc(CCNC(=O)CCc2nnc(Cc3cc(OC)ccc3OC)o2)c1	-6%	28*	.	23*	.
CCOc1ccc(NC(=O)Cn2cc(C(=O)c3ccc(CC)cc3)c(=O)c3ccc(C)nc32)cc1	.	.	4%[46.1 µM]	.	.
N#CCCN1CCCc2cc(N=Nc3ccc(C(F)(F)F)cc3)ccc21	?	43*	1%[46.1 µM]	61*	?
CC(C)(C)C(=O)Nc1ccccc1N1CCN(c2ccc(F)cc2)CC1	0%	-2	-6%	1	-16%
Brc1cc(Br)c2nc(-c3ccc(N4CCOCC4)cc3)ccc2c1	70%	38*	?	55*	24%
CCN(c1ccccc1)S(=O)(=O)c1cc(C(=O)Nc2ccc(Br)cc2)ccc1F	-2%[11.6 µM]	14*	12µM*	65*	?
COc1ccc(OC)c(CN2C(=O)CN(S(C)(=O)=O)CC2(C)C(=O)NCc2ccccc2)c1 (centres undefined)	4%	.	.	.	.
O=C(NCC1COc2ccccc2O1)c1cccs1 (centres undefined)	11%	40*	22%[46.1 µM]	72*	6%[46.1 µM]
Cc1ccc(NC(=S)N/C(=N/S(=O)(=O)c2ccccc2)c2ccccc2)cc1	11%	49*	?	90*	-1%
CCc1ccccc1N(C1=NCCCS1)S(=O)(=O)c1ccc(C(C)(C)C)cc1	-18%	-3	-25%	27	?
C/C(=N\NC(=O)c1ccn(C)n1)c1cccc(NC(=O)c2ccncc2)c1	-11%	30*	9%	45*	-9%
CCCCN(C=O)c1c(CC)nc2c(OCCOc3ccc(F)cc3)cccn12	0%	.	.	.	.
SMILES	AMA1 RON2 block	CHX counter	LASV entry inh	Shiga inhibitor	Marburg entry inh
CCOC(=O)C1=NNC2C(=O)N(Cc3ccccc3)C(=O)C12 (centres undefined)	-8%	-1	-9%	-12	?
Cc1onc(C(=O)Nc2sc3c(c2C#N)CCCC3)c1[N+](=O)[O-]	1%	33*	.	82*	.
Cn1c2cc(S(C)(=O)=O)sc2c2cnn(Cc3ccccc3F)c(=O)c21	.	-7	.	-2	.
C=CCn1c(C)nnc1SCC(=O)c1[nH]c(C)c(C(C)=O)c1C	-5%	-4	-4%	2	1%
O=C(N/N=C1\C[C@@H](O)[C@@H](O)[C@@H]2[C@@H]3C(=O)N(C4CCCCC4)C(=O)[C@@H]3CC[C@@H]12)OCc1ccccc1	.	.	.	.	-13%[14.2 µM]
Nn1c(SCc2ccccc2)nnc1-c1ccccn1	-3%	30*	5%	38*	5%
CCCCN(C(=O)C(C)Oc1ccc(Br)cc1)c1c(N)n(CC(C)C)c(=O)[nH]c1=O (centres undefined)	-1%[11.6 µM]	.	17%	.	14%
Cc1ccc(C(=O)COC(=O)CCC(=O)Nc2ccc(Oc3cc(C)ccc3C(C)C)cc2)cc1	.	.	17%[46.1 µM]	.	-18%[46.1 µM]

Bioassay records as filed in PubChem.
